Reference: PubChem BioAssay AID449762 (Southern Research Specialized Biocontainment Screening …, 2010)
About 1,900 (0.58%) of roughly 330,000 compounds were called active. Another 4% or so got no clear call; they are omitted. Only a sample is shown. Measured potencies and affinities stand elsewhere. A number with no mark means an inactive call. Rule as the data show it: inconclusive = inhibition above about 70% without an active follow-up result; inactive = below that.

assay: M. tuberculosis growth inhibition, HTS (AID 449762);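 also: bacterial growth assessed after seven days of incubation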; conditions: M. tuberculosis H37Rv growth inhibition, 7H9 media; at 25 µM; hits give high values

Row | SMILES | inhibition [%]
1 | CC(C)(C)NC(=O)C1Cc2ccccc2CN1S(=O)(=O)c1ccc(F)cc1 (centres undefined) | -4.99
2 | CC(C)Oc1cccc(C(=O)C2CCCN(Cc3cnc(N4CCOCC4)s3)C2)c1 (centres undefined) | 0.96
3 | CCN(CC)CCN(C(=O)c1ccc(S(=O)(=O)N2CCCCC2)cc1)c1nc2cc3c(cc2s1)OCO3 | 1.42
4 | CCOC(=O)N1CCN(S(=O)(=O)c2ccc(C(=O)N(CCN(CC)CC)c3nc4ccc(C)cc4s3)cc2)CC1 | -2.86
5 | CCN(CC)C(=O)N1CCC(NC(=O)c2ccc(C(C)(C)C)cc2)CC1 | 9.36
6 | Cc1cc(NC(=O)CSc2nc3ccccc3s2)no1 | 3.12
7 | NS(=O)(=O)c1ccc(-c2ccc(/C=C3\C(=O)Nc4ccccc43)o2)cc1 | -2.7
8 | Cc1ccc(C=C2C(=O)c3ccccc3C2=O)o1 | -3.84
9 | CC1CN(S(=O)(=O)c2cccc(C(=O)NCCCn3ccnc3)c2)CC(C)O1 (centres undefined) | -14.2
10 | CCOC(=O)NC(=O)c1cn(N(C)c2ncc(C(F)(F)F)cc2Cl)c(=O)[nH]c1=O | -2.39
11 | CC(OC(=O)c1ccco1)C(=O)Nc1ccc(Cl)cn1 (centres undefined) | 0.78
12 | CC(OC(=O)c1cc[n+]([O-])cc1)C(=O)Nc1ccc(Cl)cn1 (centres undefined) | -4.2
13 | COC(=O)c1sccc1-n1cccc1C(=O)C(=O)N1CCCC1 | 0.85
14 | CCOCc1cnc(C)nc1NCC(=O)c1c(C)[nH]c2ccc(OC)cc12 | -0.42
15 | CCn1cc(C(=O)N2CCN(c3cccc(Cl)c3)CC2)c2cc(OC)c(OC)cc2c1=O | -2.64
16 | COc1cc2c(C(=O)N3CCN(c4cccc(Cl)c4)CC3)cn(C)c(=O)c2cc1OC | -1.4
17 | O=C(O)CCC(=O)NNC(=O)CCC1CCCCC1 | 0.82
18 | CCOC(=O)c1c(NC(=O)OC)sc(C(=O)N(CC)CC)c1C | 10.1
19 | CCN(CC)C(=O)c1[nH]cnc1C(=O)NCc1ccc(CNC(=O)OC(C)(C)C)cc1 | -4.15
20 | Cc1oc2nc(SCC(=O)NC3CCCCC3)nc(N)c2c1C | 3.18
21 | COc1cccc(CC2(CO)CCCN(Cc3cc4ccccc4[nH]3)C2)c1 (centres undefined) | 10.5
22 | COc1cccc(CC2(CO)CCCN(Cc3ccc(C)s3)C2)c1 (centres undefined) | 1.24
23 | COc1ccccc1CCNC(=O)CCSc1nc(-c2ccco2)cc(C(F)(F)F)n1 | -1.55
24 | CCCN=Cc1sc2ccc(OCC)cc2c1O | -4.1

Row | SMILES | inhibition [%]
25 | Cc1cccc(NC(=O)/C(C#N)=C\c2cccnc2)c1 | -10.8
26 | NC(=O)C1CCN(Cc2nc3cc(C(F)(F)F)ccc3c(=O)[nH]2)CC1 | 2.7
27 | COc1cc2nc(CN3CC=C(c4ccccc4)CC3)[nH]c(=O)c2cc1OC | 3.16
28 | COc1ccc(CCNC(=O)CCNS(=O)(=O)c2cccc3nonc23)cc1OC | 2.46
29 | COC(=O)/C=C1/S/C(=N/NC(=O)c2ccccc2)NC1=O | -1.82
30 | O=C(CN1CCCCC1)N/N=C/c1ccccc1OCc1ccccc1 | -1.99
31 | Cn1c(=O)c2c(ncn2CC(=O)Nc2ccccc2Sc2ccccc2)n(C)c1=O | -2.88
32 | CN(C)C(=O)c1cc(C(=O)c2ccc(F)cc2C(F)(F)F)c[nH]1 | -3.23
33 | c1ccc(-n2nnnc2SCCCSc2nc3ccccc3s2)cc1 | -4.17
34 | CCSc1nnnn1-c1ccccc1 | 3.88
35 | N#Cc1ccccc1OCC(=O)N1CCc2ccccc2C1 | -4.88
36 | Cc1ccc(-c2nnc(NCc3nc4ccccc4[nH]3)c3ccccc23)cc1S(=O)(=O)N1CCOCC1 | 63.7
37 | Cc1nc(-c2ccccc2)sc1C(=O)CSc1ccc(Cl)cc1 | -5.11
38 | c1ccc2c(c1)OCc1cn[nH]c1-2 | -2.59
39 | Cc1ccc(/C=C/c2nnc(-c3ccccc3)o2)cc1 | -11.8
40 | CCOC(=O)CSc1[nH]c2cc(OC)ccc2c1[N+](=O)[O-] | 6.24
41 | COC(=O)CSc1[nH]c2ccccc2c1[N+](=O)[O-] | -2.39
42 | CN(C)CCOc1ccc(C(C)(C)c2ccccc2)cc1 | -3.02
43 | CN(C)CCOc1ccc2ccccc2c1 | 2.98
44 | COc1ccccc1NC(=O)Nc1ccc(F)c(F)c1 | 0.47
45 | CCc1nnc(NS(=O)(=O)c2ccc(N/C=C/C(=O)c3ccc(OC)cc3)cc2)s1 | 4.48
46 | CCc1nnc(NS(=O)(=O)c2ccc(N/C=C\C(=O)c3ccc4ccccc4c3)cc2)s1 | -6.64
47 | Cn1c(=O)c2c(SCC(=O)Nc3nccs3)nc(C3CC3)nc2n(C)c1=O | -1.82
48 | Cc1ccc(C2=NS(=O)(=O)N(C)C(C(=O)Nc3cc(C)n(CC(=O)N4CCCCC4)n3)=C2)cc1 | -4.07

Row | SMILES | inhibition [%]
49 | Cc1cccc(N=C2C(=O)Nc3c(Cl)cccc32)c1 | 6.57
50 | Cc1ccc(NC(=O)CSc2nc3ccccc3c3nc(CCn4cncc4C)nn23)c(C)c1 | 9.55
51 | Cc1ccccc1NC(=O)CSc1nc2ccccc2c2nc(CCn3cncc3C)nn12 | 6.6
52 | O=C(NCc1ccc2c(c1)OCO2)c1ccc(C2SCC(=O)N2Cc2ccco2)cc1 (centres undefined) | -7.71
53 | COc1ccc(C(=O)NCc2ccc3c(c2)OCO3)cc1 | -0.3
54 | COc1cc2c(cc1NC(=O)CN1CCN(S(=O)(=O)c3ccc(C)cc3)CC1)oc1ccccc12 | -6.72
55 | Cc1nc2nc3c(c(=O)n2[nH]1)CCC3 | -2.58
56 | O=c1c2c(nc3nc(NCc4cccc(Cl)c4)[nH]n13)CCC2 | 19.9
57 | O=c1c2c(nc3nc(NCc4ccccc4Cl)[nH]n13)CCC2 | 21.9
58 | Cc1nc2nc3c(c(=O)n2[nH]1)CCCC3 | -1.58
59 | COc1ccc(NC(=O)C2CCN(c3cc(-c4ccccc4)nc4ncnn34)CC2)cc1OC | -9.41
60 | CCOc1ncccc1C(=O)Nc1cccc(-c2nc3cccnc3s2)c1 | 2.6
61 | CCn1c(=O)n(CC)c2cc(S(=O)(=O)Nc3c(C)cccc3C)ccc21 | -0.18
62 | O=C1/C(=C/c2ccncc2)CCc2ccccc21 | 20.6
63 | O=C1/C(=C\c2cccnc2)CCc2ccccc21 | 53.9
64 | COc1ccc(CNC(=O)C2CCN(C(=O)c3csc(Nc4ccc(C)cc4)n3)CC2)cc1 | 9.09
65 | CC(CN1CCCCC1)OC(=O)/C=C/c1ccccc1 (centres undefined) | 4.22
66 | CCCc1nc2c(=O)[nH]c3ccccc3c2o1 | -2.82
67 | CCCCc1nc2c(=O)[nH]c3ccccc3c2o1 | -3.26
68 | CC(C)N1CCc2c(sc(NC(=O)CCc3ccccc3)c2C(N)=O)C1 | 2.58
69 | c1cncc(CNc2ncnc3ccc(-c4ccc5c(c4)OCCO5)cc23)c1 | 6.78
70 | Cc1cccc(CNc2ncnc3ccc(-c4ccc5c(c4)OCO5)cc23)c1 | 4.98
71 | O=C(CN1C(=O)NC(c2ccccc2)(c2ccccc2)C1=O)N1CCCCC1 | 3.83
72 | O=C1[C@H]2[C@@H](c3ccc(F)cc3)N3C(=O)N(c4ccccc4)C(=O)[C@@]3(Cc3ccccc3)[C@H]2C(=O)N1C1CCCCC1 | -4.71

Row | SMILES | inhibition [%]
73 | CC1(C)CC1C(=O)Nc1ccc([N+](=O)[O-])cc1Br (centres undefined) | -1.2
74 | Cc1cccc(C2(c3cccc(C)c3)CC2C(=O)Nc2ccc([N+](=O)[O-])cc2O)c1 (centres undefined) | 8.65
75 | CCC(=O)NC(=S)Nc1ccc(OC)cc1OC | 2.55
76 | Cc1nc(SCC(=O)NCC2CCCO2)c2c3c(sc2n1)CCC3 (centres undefined) | -2.08
77 | Cc1nc(SCC(=O)NCC2CCCO2)c2c(C)c(C)sc2n1 (centres undefined) | -15.3
78 | O=C(CSc1nc2scc(-c3ccccc3)c2c(=O)[nH]1)NCCc1ccccc1 | -20.7
79 | O=c1[nH]c(=O)n(C2CCCO2)cc1Br (centres undefined) | 1.51
80 | O=c1[nH]c(=O)n([C@H]2C[C@H](O)[C@@H](CO)O2)cc1F | 34.4
81 | COc1ccc(O)c(CN2CCCC(N3CCN(c4ccccc4OC)CC3)C2)c1 (centres undefined) | 4.68
82 | O=C(CCNC(=O)c1ccccc1Cl)Nc1nccs1 | -4
83 | COc1ccc(N(CC(=O)NCCc2ccccc2)C(=O)c2csnn2)cc1OC | -2.24
84 | COc1ccc(C2CC2/C(C)=N/OC(=O)C2CC2)cc1 (centres undefined) | 68.7
85 | COc1ccc(C2CC2C(C)=O)cc1 (centres undefined) | -4.29
86 | CC(C)(C)OC(=O)N1CCC(CC2CC(c3ccncc3)=NO2)(C(=O)O)CC1 (centres undefined) | -6.97
87 | O=c1c2ccccc2nnn1CSc1ccc2ccccc2n1 | -1.57
88 | CSc1ccc(S(=O)(=O)NCC(=O)OCC(=O)N2CCCCC2C)cc1[N+](=O)[O-] (centres undefined) | -8.12
89 | COc1ccc(-c2nsc3c(N4CCCC4)ncnc23)cc1 | 5.98
90 | COc1ccc(-c2nsc3c(N4CCCCC4)ncnc23)cc1 | -0.13
91 | Cc1ccc(CNC(=O)Cn2cccc2C(=O)c2ccccc2C)cc1 | -0.89
92 | CCN(CC)S(=O)(=O)c1cccc(C(=O)N/N=C/c2ccccn2)c1 | -3.65
93 | O=C(Nc1ccc(Br)cc1Cl)c1ccc(OCC2CCCO2)cc1 (centres undefined) | 3.35
94 | CCOC(=O)C1(Cc2cccc(Cl)c2)CCCN(C(=O)c2cnn(CC)c2)C1 (centres undefined) | -5.14
